Records with an inconclusive call do not appear. Calls of active or inactive are those of the source. Calls follow the shape of the dose curve; as a rule, active = well fitted cell-killing curve with a large enough effect; inconclusive = small, poorly fitted or top-dose-only effect, or effect the other way; inactive = flat fitted curve, though single readings scatter.
Assays:
Test in all cases: Primary qHTS to identify gynecologic anti-cancer compounds using libraries of approved drugs and bioactive compounds (AID 1345084); also: nearly all actives have a fitted effect of over 55% in size
Conditions in all cases: Gynecologic cancer cell panel viability, ATPlite luminescence, 48 h; series mostly up to 57.5 µM
OV90 = test system: OV90
Procedure, shortened: (§1)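 ATP-based viability (ATPlite), 1,000 cells/well, 16 h pre-incubation, 48 h compound at 37 C, 5% CO2, 15 min RT before read.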

PA-1 = test system: PA-1
Procedure, shortened: as §1

SKOV3 = test system: SKOV3
Procedure, shortened: as §1

Tov-21-G = test system: Tov-21-G
Procedure, shortened: as §1

Tov112D = test system: Tov112D
Procedure, shortened: as §1
% is scaled to controls: 0 for no effect and ±100 for the full control effect.

COc1ccc2c(OC)c3ccoc3nc2c1OC
inactive: Potency (OV90) | Potency (PA-1) | Potency (SKOV3) | Potency (Tov-21-G) | Potency (Tov112D)

C=C1CCCC2(C)CC3(OC)OC(=O)C(C)=C3CC12 (stereo not given)
inactive: Potency (OV90) | Potency (PA-1) | Potency (SKOV3) | Potency (Tov-21-G) | Potency (Tov112D)

CC(=O)OC[C@@]12C(=O)C[C@@H](C)[C@]3(C[C@@H](c4ccoc4)O[C@H]3OC(C)=O)[C@H]1CCC[C@]21CO1
inactive: Potency (OV90) | Potency (PA-1) | Potency (SKOV3) | Potency (Tov-21-G) | Potency (Tov112D)

O=C(O)Cc1cn(C2OCC(O)C(O)C2O[C@@H]2O[C@H](CO)[C@@H](O)[C@H](O)[C@H]2O)c2ccccc12 (stereo not given in full)
inactive: Potency (OV90) | Potency (PA-1) | Potency (SKOV3) | Potency (Tov-21-G) | Potency (Tov112D)

Oc1ccc2nc(CN3CCC(Cc4ccccc4F)CC3)[nH]c2c1
inactive: Potency (OV90) | Potency (PA-1) | Potency (SKOV3) | Potency (Tov-21-G) | Potency (Tov112D)

CC1CCC2(CO)C(C(=O)O)=CCCC2C1(C)CCc1ccoc1 (stereo not given)
inactive: Potency (OV90) | Potency (PA-1) | Potency (SKOV3) | Potency (Tov-21-G) | Potency (Tov112D)

CC(=O)OC/C=C(\C)C(CC1C(C)=C(OC(C)=O)C(=O)C2C(C)(C)C(O)CCC12C)OC(C)=O (stereo not given)
inactive: Potency (OV90) | Potency (PA-1) | Potency (SKOV3) | Potency (Tov-21-G) | Potency (Tov112D)

CC1=C(CCC(C)O[C@@H]2O[C@H](CO)[C@@H](O)[C@H](O)[C@H]2O)C(C)(C)CCC1=O (stereo not given in full)
inactive: Potency (OV90) | Potency (PA-1) | Potency (SKOV3) | Potency (Tov-21-G) | Potency (Tov112D)

CC1=CC(=O)C2(OC3OC(C)C(O)C(OC(=O)/C=C/c4ccccc4)C3O)C=COC(OC3OC(CO)C(O)C(O)C3O)C12 (stereo not given)
inactive: Potency (OV90) | Potency (PA-1) | Potency (SKOV3) | Potency (Tov-21-G) | Potency (Tov112D)

CC(C)C[C@H](CC(=O)NO)C(=O)N[C@H](C(=O)N[C@@H](C)C(=O)NCCN)C(C)(C)C
inactive: activity change, negative = cytotoxicity (OV90) 19.6% [at 11.6 µM] | activity change, negative = cytotoxicity (PA-1) 8.02% [at 11.6 µM] | activity change, negative = cytotoxicity (SKOV3) 0% [at 11.6 µM] | activity change, negative = cytotoxicity (Tov-21-G) 7.8% [at 11.6 µM] | activity change, negative = cytotoxicity (Tov112D) -2.79% [at 11.6 µM]

Source: PubChem BioAssay (NCATS)
